SMILES strings stand for the structures. Inconclusive results are not listed. Entries that show only a call come without a potency. The source made the active and inactive calls. Calls follow the shape of the dose curve; as a rule, active = well fitted inhibition curve with a large enough effect; inconclusive = small, poorly fitted or top-dose-only effect, or effect the other way; inactive = flat fitted curve, though single readings scatter.
Potency is read from the fitted curve at half-maximal effect.

Chain of Pyruvate kinase (Leishmania mexicana) (Q27686 whole entry, looked up): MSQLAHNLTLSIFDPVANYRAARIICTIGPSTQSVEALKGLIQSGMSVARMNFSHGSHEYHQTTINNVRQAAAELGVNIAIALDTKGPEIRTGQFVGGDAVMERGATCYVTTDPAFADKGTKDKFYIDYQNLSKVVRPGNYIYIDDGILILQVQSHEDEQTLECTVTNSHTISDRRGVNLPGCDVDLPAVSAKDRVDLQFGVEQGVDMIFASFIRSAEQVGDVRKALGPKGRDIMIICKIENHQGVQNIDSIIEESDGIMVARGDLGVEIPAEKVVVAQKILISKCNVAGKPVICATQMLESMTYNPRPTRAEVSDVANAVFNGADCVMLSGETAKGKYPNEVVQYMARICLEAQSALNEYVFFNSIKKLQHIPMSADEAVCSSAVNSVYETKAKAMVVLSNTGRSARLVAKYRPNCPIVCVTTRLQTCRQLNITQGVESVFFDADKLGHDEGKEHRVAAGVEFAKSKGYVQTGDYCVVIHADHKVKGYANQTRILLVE

This assay addresses Pyruvate kinase (Leishmania mexicana) (UniProt Q27686). Put plainly: Confirmation Assay for Inhibitors of Leishmania Mexicana Pyruvate Kinase (LmPK): for Probe SAR. Particulars: purified LmPK, ATP generation, Kinase-Glo luminescence; series mostly up to 57.5 µM. The text has this:
NIH Chemical Genomics Center [NCGC] Malcolm Walkinshaw, Hugh Morgan, Linda Gilmore University of Edinburgh, UK MLPCN Grant: 1 R03 MH085697-01 NCGC Assay Overview: Pyruvate kinase (L. Mexicana) (LmPK) enzyme was supplied as a highly purified (>95% pure) sulphate-free preparation from University of Edinburgh, UK and assayed for its ability to generate ATP from ADP using phosphoenolpyruvate (PEP) as a substrate. ATP generation was detected in a coupled reaction by luciferase-mediated luminescence, an ATP-dependent process. Pyruvate kinase substrates, PEP and ADP, were present in the assay at Km and approximately 10-fold below Km respectively. The enzyme was assayed at an intermediate level of activity to screen for both inhibitors and activators.
NCGC Assay Protocol Summary: Three uL of enzyme mix (kept on ice) in assay buffer (50 mM Imidazole pH7.2, 50 mM KCl, 7 mM MgCl2, 0.01% Tween 20, 0.05% BSA) containing PEP (0.5 mM final concentration) and LmPK (0.1 nM final concentration) was dispensed into white solid bottom 1,536 well microtiter plates. 23 nL of compound were delivered by a pin tool and 1 uL of ADP mix in assay buffer (r.t; 0.1 mM final ADP concentration) was added. Plates were incubated at room temperature for 1 hour. Two uL of detection mix (Kinase-Glo, Promega; at 4 degree Celsius protected from light) was added and luminescence read by a ViewLux (Perkin Elmer) at 1 second exposure/plate. Data were normalized to the uninhibited and AC100 inhibition (no enzyme). To monitor activation, the first column contained a five-fold concentration of LmPK (0.5 nM).
For the molecule `O=C1CCc2cc(S(=O)(=O)Nc3ccc(F)cc3)ccc2N1`, the Potency entry was “inactive”. For the molecule `Cc1ccc(NS(=O)(=O)c2cccc(Cl)c2)cc1C`, the Potency entry is “inactive”. As for `Cc1cc(C)c2ccc(C3C(=O)c4ccc(O)cc4C3=O)nc2c1` (stereo not given), the Potency result is “inactive”.

With `Cc1cc(C)c2c(=O)cc(C3C(=O)c4ccccc4C3=O)[nH]c2c1`, the Potency entry was “inactive”. On to `O=[S+]1([O-])N=C(Oc2cccnc2)c2ccccc21`, for which the Potency entry was “inactive”. For `Nc1ccccc1OC1=NS(=O)(=O)c2ccccc21`, the Potency result was “inactive”.

`Cn1c2cc(S(C)=O)sc2c2cnn(Cc3cccc(N)c3)c(=O)c21` (stereo not given): the Potency result is “inactive”. In the case of `Cc1ccc(NS(=O)(=O)c2cc3c(cc2F)NC(=O)CC3)cc1C`, the Potency entry is “inactive”. The result for `Cc1ccc(NS(=O)(=O)c2ccc3c(c2)CCC(=O)N3)cc1` reads “inactive”; that for `COc1cccc(N2C(=O)c3ccccc3C2=O)c1`, “inactive”; that for `CCOc1ccc2c(c1)C(=O)C(c1cc(=O)c3ccccc3[nH]1)C2=O` (stereo not given), “inactive”. For the molecule `O=C1CCc2cc(S(=O)(=O)Nc3ccc(-c4ccccc4)cc3)ccc2N1`, the Potency result was “inactive”. The result for `Cc1ccc(NS(=O)(=O)c2cc3c(cc2Br)NC(=O)CO3)cc1C` reads “inactive”; that for `Cc1ccc(Nc2c(-c3ccsc3)nc3c(C)cccn23)cc1`, “inactive”. The result for `Cc1ccc(Nc2c(-c3ccc(C)o3)nc3ccccn23)cc1` reads “inactive”; that for `COc1cc(N2C(=O)c3ccccc3C2=O)c2ncccc2c1`, “inactive”. Take `O=C1c2ccccc2C(=O)N1c1cc(=O)c2ccccc2[nH]1`: the Potency was 3.26 µM (active). `COc1cccc(NS(=O)(=O)c2ccc3c(c2)CCC(=O)N3)c1`: the Potency result was “inactive”.

Turning to `Cc1ccc(C)c(OC2=NS(=O)(=O)c3ccccc32)c1`, the Potency was 2.59 µM (active).

As for `O=C1c2ccc3ccccc3c2C(=O)C1c1cc(=O)c2ccccc2[nH]1` (stereo not given), the Potency entry was “inactive”. On to `Cc1ccc(NS(=O)(=O)c2ccc3c(c2)CCN(C(=O)C(F)(F)F)C3)cc1C`, for which the Potency entry is “inactive”. As for `Cc1ccc(NS(=O)(=O)c2cccc(F)c2)cc1C`, the entry is “inactive”; as for `Cc1ccc(NS(=O)(=O)c2ccc3c(c2)CCC(=O)N3)cc1C`, “inactive”. The result for `O=C1CCc2cc(S(=O)(=O)NCc3ccccc3)ccc2N1` reads “inactive”; that for `Nc1cc(S(=O)(=O)N2CCN(S(=O)(=O)c3ccc4c(c3)OCCO4)CC2)ccn1`, “inactive”. For `COc1cccc(N2C(=O)c3ccccc3C2=O)n1`, the Potency result is “inactive”.

Turning to `Cc1ccc(NS(=O)(=O)c2cc3c(cc2-c2ccccc2)NC(=O)CO3)cc1C`, the Potency entry was “inactive”. Consider `Cc1ccc(C)c(O)c1`, for which the Potency entry is “inactive”.

Regarding `Cc1ccc(-c2nc3ccccn3c2Nc2ccc(F)cc2)o1`, the Potency entry is “inactive”.

For the molecule `CNc1cccc(S(=O)(=O)N2CCN(S(=O)(=O)c3ccc4c(c3)OCCO4)CC2)c1`, the Potency entry is “inactive”. For the molecule `COC(=O)c1ccc2c(c1)S(=O)(=O)N=C2Sc1cc(C)ccc1C`, the Potency was 8.19 µM (active). Take `Cc1sc(C)c2c1C(=O)NS2(=O)=O`: the Potency result was “inactive”.

For `Cc1ccn2c(NCc3ccco3)c(-c3ccccc3)nc2c1`, the Potency entry was “inactive”. The result for `CC(=O)Nc1ccc(S(=O)(=O)Nc2ccc(C)c(C)c2)cc1` reads “inactive”.

With `O=C1c2ccccc2C(=O)N1c1ccccn1`, the Potency result was “inactive”. The result for `Cc1ccccc1Nc1c(-c2ccc(Cl)s2)nc2ccccn12` reads “inactive”; that for `O=C1c2ccccc2C(=O)N1C1CCCCC1`, “inactive”. Consider `Cc1ccccc1NS(=O)(=O)c1ccc2c(c1)CCC(=O)N2`, for which the Potency result was “inactive”. Take `O=S1(=O)N=C(Oc2cccc3ccccc23)c2ccccc21`: the Potency was 4.11 µM (active). For `Cc1ccc(C)c(SC2=NS(=O)(=O)c3ccccc32)c1`, the Potency was 4.11 µM (active).

(Values after PubChem BioAssay AID2561 (National Center for Advancing Translational Sciences (NCATS), 2010).)
